In the library only some 2.5% were active in any assay of this set; here they are far more common.
iPSC survival up: hiPSC single-cell survival enhancement. ATPlite luminescence; 100% = ROCK inhibitor wells, 0% = DMSO. 360,000 compounds, 0.044% hits. survival enhancement, % at 20 µM; in the data active means survival enhancement above about 18%;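 further: cells exposed to compounds for 16 hours before the ATP read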
CRFR2-BP ag: agonists of human CRF-binding protein/CRF-R2 receptor complex. HEK293 CRF-R2/CRF-BP, calcium dye fluorescence (FLIPR); percent of saturating CRF peptide response. activation, % at 13.2 µM. 350,000 compounds, 0.46% hits;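 active means activation of at least 50%, plus an integration ratio under a set limit after plate pattern correction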;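 further: plate controls were neutral control wells without compound for no effect and CRF at EC100 for full effect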
SKN-1 block: C. elegans SKN-1 inhibition; C. elegans VP596 Pgst-4::GFP/RFP ratio, acrylamide-induced, 24 h; inhibition, % at 21.8 µM; 360,000 compounds, 0.49% hits;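 active means interference check ratio from 0.5 to 1.5 plus GFP to RFP signal ratio inhibition reaching or exceeding a fixed threshold, cut at about 30% in these data, passing the limit was not always enough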
CRFBP-R2 block: CRF-BP/CRF-R2 complex antagonism; HEK293 CRF-R2/CRF-BP, CRF-induced calcium fluorescence; inhibition, % at 11.8 µM; 350,000 compounds, 0.59% hits; AID 588475;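 active means inhibition of the ligand-induced calcium signal above about 50% at the single tested concentration, limit read from the data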
Cardio protect: modulators protecting cardiomyocytes from myocardial damage | AID 588492 | protection from H2O2 cell death, % at 20 µM | 360,000 compounds, 0.63% hits | H9c2 cardiomyocytes, H2O2 injury protection, ATPLite, 2 h;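 active means compounds giving at least 50% protection of heart cells from peroxide-induced death in the single-dose screen, raw or plate-pattern-corrected value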;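 further: 0% = DMSO wells with peroxide and 100% = DMSO wells without peroxide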
H9c2 TAG inh: triacylglycerol accumulation inhibition; H9c2 cells, Nile Red lipid (TAG) fluorescence; cells loaded with 200 µM oleic acid; inhibition, % at 12.5 µM; 230,000 compounds, 0.66% hits;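 active means pattern-corrected inhibition of lipid staining of at least 50% with the nuclear-stain viability signal not falling by more than 50%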;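 further: 0% = DMSO wells and 100% = triacsin C control wells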
Starred values were filed as active, the others as inactive.

For Cc1onc(-c2ccccc2)c1C(=O)NNC(=S)NC(=O)c1ccc(Br)cc1 the results were iPSC survival up 1, CRFR2-BP ag 150*, SKN-1 block 22, CRFBP-R2 block -39 and Cardio protect 1.
`CC1(Cc2cc(Cl)ccc2C(F)(F)F)C(=O)Nc2ccc(-c3ccc(F)c(Cl)c3)cc21` (stereo not drawn) gave iPSC survival up -2, SKN-1 block 17, Cardio protect -11 and H9c2 TAG inh 9.
Screening CN(c1ccc(Cl)cc1)S(=O)(=O)c1nnc(NC(=O)C(C)(C)C)s1 returned iPSC survival up 0, CRFR2-BP ag 1, SKN-1 block 13, CRFBP-R2 block -10 and Cardio protect -10.
`Cc1ccc(CN2CCN(/N=C/C(Br)=C\c3ccccc3)CC2)cc1` gave iPSC survival up 2, CRFR2-BP ag 129*, SKN-1 block 6, CRFBP-R2 block -74, Cardio protect -10 and H9c2 TAG inh -5.
For CCc1nc2ccc(C(=O)N(C)CCCN(C)C)cn2c1N(C)C(=O)C1CCCCC1 the results were iPSC survival up -1, SKN-1 block 7, Cardio protect -7 and H9c2 TAG inh 14.
O=C1NC(=O)C(Cc2ccc(O)cc2)N1 (stereo not drawn) was read as iPSC survival up -3, CRFR2-BP ag -1, SKN-1 block 9, CRFBP-R2 block 3 and Cardio protect 2.
For CC(C)(C)OC(=O)N1CCN(c2ccc(CNC(=O)c3ccc(Cl)cc3)cc2)CC1 the results were iPSC survival up 3, CRFR2-BP ag 2, SKN-1 block 0, CRFBP-R2 block 50*, Cardio protect -10 and H9c2 TAG inh -25.
For CCOC(=O)[C@]12CCC=C1N(CCC1=CCCCC1)C(=O)[C@H](CC(=O)N1CCCC1)C2 the results were iPSC survival up -1 and SKN-1 block 1.
`O=c1[nH]c(CSc2nc3ccccc3[nH]2)nc2c1cnn2-c1ccccc1` gave iPSC survival up -1, CRFR2-BP ag -3, SKN-1 block -5, CRFBP-R2 block -12 and Cardio protect -17.
For O=C1/C(=C/c2ccc(N3CCCC3)cc2)NC(=S)N1C1CC1 the results were iPSC survival up 0, CRFR2-BP ag 176*, SKN-1 block 25, CRFBP-R2 block -192 and Cardio protect -13.
COc1cc(/C=C2\SC(=Nc3ccc(Cl)c(C(=O)O)c3)NC2=O)c(Br)c(Br)c1O was read as iPSC survival up 0, CRFR2-BP ag 201*, SKN-1 block 25, CRFBP-R2 block -194, Cardio protect -3 and H9c2 TAG inh -1.
O=C(Nc1ccc(S(=O)(=O)N2CCOCC2)cc1)c1cc(S(=O)(=O)N2CCOCC2)ccc1Cl was read as iPSC survival up 1, CRFR2-BP ag 2, SKN-1 block -11, CRFBP-R2 block -1, Cardio protect -7 and H9c2 TAG inh 1.
For C=CCn1c(SCC(=O)c2cccs2)nnc1-c1cccc(OC)c1 the results were iPSC survival up 3, CRFR2-BP ag 2, SKN-1 block 7, CRFBP-R2 block -12 and Cardio protect 7.
Screening O=C(Cn1ncc(Cl)c(Cl)c1=O)NC(=O)NC1CCCCC1 returned iPSC survival up -4, CRFR2-BP ag 1, SKN-1 block -6, CRFBP-R2 block 1, Cardio protect -18 and H9c2 TAG inh 56*.
Screening O=C(C=Cc1ccccc1)c1cc(Br)ccc1O returned iPSC survival up -2, CRFR2-BP ag -3, SKN-1 block 43*, CRFBP-R2 block -10, Cardio protect -2 and H9c2 TAG inh -22.
Screening CCOC(=O)c1cnc(SC)nc1Oc1cccc(NC(=O)c2cccc(Cl)c2Cl)c1 returned iPSC survival up -2, CRFR2-BP ag 1, SKN-1 block -2, CRFBP-R2 block -3, Cardio protect 71* and H9c2 TAG inh -218.
O=C1NC(=S)SC1=C1CCCC1 was read as iPSC survival up -2, CRFR2-BP ag 1, SKN-1 block -11, CRFBP-R2 block -2, Cardio protect -4 and H9c2 TAG inh -26.
For O=C(c1ccc([N+](=O)[O-])cc1)N1CCN(C2=NS(=O)(=O)c3ccccc32)CC1 the results were iPSC survival up 0, CRFR2-BP ag 5, SKN-1 block -5, CRFBP-R2 block 2, Cardio protect 6 and H9c2 TAG inh 3.
OC[C@@H]1CN(Cc2cccnc2)C[C@H](n2cnc3c(NC4CCCC4)ncnc32)O1 was read as iPSC survival up 1, SKN-1 block 4, Cardio protect 18 and H9c2 TAG inh 8.

Compound activity: PubChem BioAssay, Sanford-Burnham Center for Chemical Genomics
